Test results published in PubChem BioAssay (Tox21).
Inconclusive results are not listed. Active and inactive are the calls of the source. Unless noted, calls follow the shape of the dose curve; as a rule, active = well fitted curve in the direction sought with a large enough effect in the repeat runs; inconclusive = weak or mixed curves; inactive = no such curve, though single readings can be large; an effect the other way counts as inactive or inconclusive.

Columns and labels:
[1] = qHTS assay for small molecules that induce genotoxicity in human embryonic kidney cells expressing luciferase-tagged ATAD5 (AID 651632); details: HEK293T ATAD5-luciferase induction, 16 h; series mostly up to 83.3 µM; also: nearly all actives have a fitted effect of over 15% in size
How it was run: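 DMSO vehicle served as the control. HEK293T reporter cells, 16 hr at 37C, then 30 min Amplite at room temperature; ATAD5 induction is measured as luciferase activity.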

[2] = qHTS assay for small molecule agonists of the p53 signaling pathway - cell viability (AID 651633; calls by dose curve;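 also: p53RE-bla HCT reporter cells with a stable beta-lactamase p53 reporter; nearly all actives have a fitted effect of over 30% in size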); details: p53RE-bla HCT-116 viability, ATP luminescence, 16 h; series mostly up to 83.3 µM
How it was run: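 p53RE-bla cells, seeded at 4,000 per well and rested 5 h at 37 C/5% CO2, received compounds in DMSO for 16 h at 37 C. CellTiter-Glo was then added, and luminescence was read after 30 min at room temperature to gauge cytotoxicity.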

[3] = qHTS assay to test for compound auto fluorescence at 590 nm (red) in HepG2 cells (AID 720674); details: HepG2 autofluorescence, red 540/590 nm, 1 h; series mostly up to 91.3 µM
How it was run: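 Compound auto-fluorescence is scored relative to Rose Bengal sodium, measured at 540/590 nm in live HepG2 cultures after 1 hr compound contact (37 C, 5% CO2).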

[4] = qHTS assay to test for compound auto fluorescence at 535 nm (green) in HepG2 cells (AID 720675); details: green autofluorescence 485/535 nm, 1 h; series mostly up to 91.3 µM
[5] = qHTS assay to test for compound auto fluorescence at 460 nm (blue) in HEK293 cells (AID 720678); details: blue autofluorescence 405/460 nm; series mostly up to 91.3 µM
How it was run: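 HEK293 cells (2,000/well, medium with 10% dialyzed FBS) attached 4-5 hr, then exposed to compound overnight at 37C, 5% CO2. Blue fluorescence read at 405/460 nm, with triamterene as reference fluorophore.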

[6] = qHTS assay to test for compound auto fluorescence at 590 nm (red) in HEK293 cells (AID 720679); details: red autofluorescence 540/590 nm; series mostly up to 91.3 µM
How it was run: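 HEK293 cells (2,000/well, 10% dialyzed FBS) attached 4-5 hr, then dosed with compound or DMSO and incubated overnight at 37C, 5% CO2. Red fluorescence read at 540/590 nm, Rose Bengal sodium as reference fluorophore.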

[7] = qHTS assay to test for compound auto fluorescence at 535 nm (green) in HEK293 cells (AID 720680); details: green autofluorescence 485/535 nm; series mostly up to 91.3 µM
[8] = qHTS assay to test for compound auto fluorescence at 460 nm (blue) in HEK293 cell free culture (AID 720681); details: cell-free medium, autofluorescence 405/460 nm (blue); series mostly up to 91.3 µM
How it was run: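 Test compounds were pinned into cell-free culture medium (DMEM with 10% FBS) and fluorescence was read directly at Ex/Em 405/460 nm. Signals were expressed as fluorescence equivalents of triamterene, with DMSO vehicle as control.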

[9] = qHTS assay to test for compound auto fluorescence at 535 nm (green) in HEK293 cell free culture (AID 720682); details: cell-free medium, green autofluorescence 485/535 nm, stronger effect = higher value; series mostly up to 91.3 µM
How it was run: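 Read-out: 485/535 nm fluorescence intensity, calibrated against fluorescein. Medium only (DMEM + 10% FBS, no cells); test compound or DMSO vehicle added by pintool before plate reading.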

[10] = qHTS assay to test for compound auto fluorescence at 590 nm (red) in HEK293 cell free culture (AID 720683); details: cell-free medium autofluorescence, Ex540/Em590 red; series mostly up to 91.3 µM
How it was run: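 Tox21 10K library compounds were pinned into cell-free DMEM with 10% FBS and fluorescence was read at excitation 540 nm. Activity is expressed as Rose Bengal sodium equivalency.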

[11] = qHTS assay to test for compound auto fluorescence at 590 nm (red) in HepG2 cell free culture (AID 720684); details: cell-free medium autofluorescence, red 540/590 nm; series mostly up to 91.3 µM
How it was run: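 Ex 540 / Em 590 nm read of compound in cell-free MEM (10% FBS). Rose Bengal sodium reference.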

[12] = qHTS assay to test for compound auto fluorescence at 460 nm (blue) in HepG2 cell free culture (AID 720685); details: Cell-free culture medium, blue autofluorescence 405/460 nm; series mostly up to 91.3 µM
How it was run: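 Cell-free plates of MEM plus 10% FBS received 23 nL compound or DMSO vehicle; blue-channel (405/460 nm) intensity scored against triamterene as reference fluorophore.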

[13] = qHTS assay to test for compound auto fluorescence at 535 nm (green) in HepG2 cell free culture (AID 720686); details: Cell-free medium, green autofluorescence 485/535 nm; series mostly up to 91.3 µM
[14] = qHTS assay to test for compound auto fluorescence at 460 nm (blue) in HepG2 cells (AID 720687); details: autofluorescence 405/460 nm, 1 h; series mostly up to 91.3 µM
How it was run: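 Cells (2,000/well in MEM with 10% FBS) attached overnight at 37 C, then were exposed to compound or DMSO for 1 hr at 37 C, 5% CO2. Fluorescence read at Ex/Em 405/460 nm, expressed as triamterene-equivalent signal.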

[15] = biological target: Glucocorticoid receptor (Homo sapiens) (UniProt P04150); assay: qHTS assay to identify small molecule antagonists of the glucocorticoid receptor (GR) signaling pathway (AID 720692; active = well fitted inhibition curve with a large enough effect in the signal ratio in the repeat runs, not every such curve was filed as active; the % refers to the signal ratio); details: GR-bla HeLa, beta-lactamase FRET ratio, dexamethasone-stimulated, 18 h; series mostly up to 58.5 µM
How it was run: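 In a 1536-well cell format, compounds were added 4 h after seeding GR-bla HeLa cells, together with dexamethasone at 5 nM final; reporter activity was measured by FRET-substrate fluorescence following 18 h at 37 C.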

[16] = qHTS assay for small molecules that induce genotoxicity in human embryonic kidney cells expressing luciferase-tagged ATAD5 - cell viability (AID 651634; calls by dose curve; also: nearly all actives have a fitted effect of over 25% in size); details: HEK293T ATAD5-luc cells viability, CellTiter-Fluor, 15.5 h; series mostly up to 83.3 µM
How it was run: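 Here HEK293T cells with the ATAD5 luciferase reporter are incubated with test compounds for 15.5 hr, and cytotoxicity is then gauged by measuring protease activity in live cells using fluorescence.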

[17] = qHTS assay for small molecule disruptors of the mitochondrial membrane potential - cell viability (AID 720634; calls by dose curve;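 also: human HepG2 liver cancer cells; nearly all actives have a fitted effect of over 20% in size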); details: HepG2 viability, ATP luminescence (CellTiter-Glo), 1 h; series mostly up to 83.2 µM
How it was run: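 Viability of HepG2 cells is scored from ATP content by luminescence; cells are exposed to compound for 1 hr at 37 C and 5% CO2, then dosed with m-MPI dye before the CellTiter-Glo reagent.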

[18] = biological target: Glucocorticoid receptor (Homo sapiens) (UniProt P04150); assay: qHTS assay to identify small molecule agonists of the glucocorticoid receptor (GR) signaling pathway (AID 720691; active = well fitted activation curve with a large enough effect in the signal ratio in the repeat runs, not every such curve was filed as active; the % refers to the signal ratio); details: GR-bla HeLa, beta-lactamase reporter ratio, 18 h; series mostly up to 62.4 µM
How it was run: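 Compounds in DMSO, alongside positive controls, were added to GR-bla HeLa reporter cells and incubated 18 h at 37 C; GRE-driven beta-lactamase was detected by fluorescence after 2 h with FRET substrate at room temperature.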

[19] = qHTS assay for small molecule disruptors of the mitochondrial membrane potential (AID 720635); details: HepG2 mitochondrial membrane potential, Mito-MPS dye ratio; series mostly up to 83.2 µM; also: potency is read from the fitted curve at half-maximal effect
How it was run: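 HepG2 cells (2,000/well) attached overnight at 37C, then took compound for 1 hr at 37C, 5% CO2. Mito-MPS dye was added for 30 min; fluorescence was read at 490/535 nm (monomers) and 540/590 nm (aggregates).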
% is scaled to controls: 0 for no effect and ±100 for the full control effect.

Sequence of Glucocorticoid receptor (Homo sapiens) (P04150 whole entry, looked up): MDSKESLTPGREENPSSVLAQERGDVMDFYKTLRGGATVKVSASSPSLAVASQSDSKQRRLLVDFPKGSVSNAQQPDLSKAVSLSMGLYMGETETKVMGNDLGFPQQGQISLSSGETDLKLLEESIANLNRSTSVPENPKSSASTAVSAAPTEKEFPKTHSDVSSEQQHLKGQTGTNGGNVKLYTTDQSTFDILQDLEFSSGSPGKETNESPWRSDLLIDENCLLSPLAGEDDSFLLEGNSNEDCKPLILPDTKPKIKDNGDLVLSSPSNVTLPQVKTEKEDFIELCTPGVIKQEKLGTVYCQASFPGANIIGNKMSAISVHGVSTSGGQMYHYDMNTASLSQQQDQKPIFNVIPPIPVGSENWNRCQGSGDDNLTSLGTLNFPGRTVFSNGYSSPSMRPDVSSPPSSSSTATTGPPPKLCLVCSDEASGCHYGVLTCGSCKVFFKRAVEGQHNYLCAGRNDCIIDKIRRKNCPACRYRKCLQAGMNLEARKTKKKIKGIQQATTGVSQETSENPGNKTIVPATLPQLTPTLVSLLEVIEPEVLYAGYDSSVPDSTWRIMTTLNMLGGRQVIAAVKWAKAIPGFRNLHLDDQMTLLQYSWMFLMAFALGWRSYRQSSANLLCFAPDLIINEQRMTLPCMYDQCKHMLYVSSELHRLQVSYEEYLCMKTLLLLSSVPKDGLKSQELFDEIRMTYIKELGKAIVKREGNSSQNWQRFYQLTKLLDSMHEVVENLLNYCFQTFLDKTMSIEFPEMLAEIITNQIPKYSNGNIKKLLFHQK

CC(C)C(=O)c1ccccc1
inactive: outcome [1] | outcome [2] | outcome [3] | outcome [4] | outcome [5] | outcome [6] | outcome [7] | outcome [8] | outcome [9] | outcome [10] | outcome [11] | outcome [12] | outcome [13] | outcome [14]

O=S(=O)(O)CCO
inactive: outcome [1] | outcome [2] | outcome [3] | outcome [4] | outcome [5] | outcome [6] | outcome [7] | outcome [8] | outcome [9] | outcome [10] | outcome [11] | outcome [12] | outcome [13] | outcome [14] | outcome [15]

Cc1cccc(NC(=S)N(C)C)c1
inactive: outcome [1] | Potency [16] | outcome [17] | outcome [3] | outcome [4] | outcome [5] | outcome [6] | outcome [7] | outcome [8] | outcome [9] | outcome [10] | outcome [11] | outcome [12] | outcome [13] | outcome [14] | Potency [18] | outcome [15]

COc1cccc2sc(N)nc12
inactive: outcome [1] | outcome [2] | outcome [17] | outcome [3] | outcome [4] | outcome [5] | outcome [6] | outcome [7] | outcome [8] | outcome [9] | outcome [10] | outcome [11] | outcome [12] | outcome [13] | outcome [14]
active: Potency [19] 43.5 µM

CCCCCCCCCCCCC1CO1 (stereo unspecified)
inactive: outcome [2] | Potency [19] | outcome [3] | outcome [4] | outcome [5] | outcome [6] | outcome [7] | outcome [8] | outcome [9] | outcome [10] | outcome [11] | outcome [12] | outcome [13] | outcome [14] | Potency [18] | outcome [15]

Cc1ccccc1OCC1CO1 (stereo unspecified)
inactive: outcome [1] | outcome [2] | outcome [17] | outcome [3] | outcome [4] | outcome [5] | outcome [6] | outcome [7] | outcome [8] | outcome [9] | outcome [10] | outcome [11] | outcome [12] | outcome [13] | outcome [14] | Potency [18] | outcome [15]

O=CO
inactive: activity change, negative = cytotoxicity [2] 17.2% [at 8.08 µM] | activity change, negative = cytotoxicity [17] 10.1% [at 8.08 µM] | fluorescence, relative to Rose Bengal [3] 0.134% [at 9.17 µM] | fluorescence, % of fluorescein control [4] -0.0157% [at 9.17 µM] | fluorescence, % of triamterene [5] 0.001% [at 9.17 µM] | fluorescence, % of fluorescent control [6] 0.473% [at 9.17 µM] | fluorescence, % of fluorescein [7] -0.109% [at 9.17 µM] | fluorescence, % of fluorescent control [8] -0.189% [at 9.17 µM] | activity change [9] -0.0948% [at 9.17 µM] | fluorescence, % of fluorescent control [10] -0.0633% [at 9.17 µM] | fluorescence, % of Rose Bengal [11] 0.0285% [at 9.17 µM] | fluorescence, % of fluorescent control [12] -0.136% [at 9.17 µM] | fluorescence, % of fluorescein control [13] -0.0013% [at 9.17 µM] | fluorescence, % of fluorescent control [14] 0.0876% [at 9.17 µM]

CC(C)COC(=O)COc1ccc(Cl)cc1Cl
inactive: outcome [1] | outcome [2] | outcome [17] | Potency [19] | outcome [3] | outcome [4] | outcome [5] | outcome [6] | outcome [7] | outcome [8] | outcome [9] | outcome [10] | outcome [11] | outcome [12] | outcome [13] | outcome [14] | outcome [15]

Cc1cc(C)cc([N+](=O)[O-])c1
inactive: outcome [1] | outcome [2] | outcome [17] | Potency [19] | outcome [3] | outcome [4] | outcome [5] | outcome [6] | outcome [7] | outcome [8] | outcome [9] | outcome [10] | outcome [11] | outcome [12] | outcome [13] | outcome [14] | Potency [18] | outcome [15]

CCC1Nc2cc(Cl)c(S(N)(=O)=O)cc2S(=O)(=O)N1 (stereo unspecified)
inactive: outcome [1] | outcome [2] | outcome [17] | outcome [3] | outcome [4] | outcome [5] | outcome [6] | outcome [7] | outcome [8] | outcome [9] | outcome [10] | outcome [11] | outcome [12] | outcome [13] | outcome [14]

CCCCCCCC[Si](OCC)(OCC)OCC
inactive: outcome [1] | outcome [17] | outcome [3] | outcome [4] | outcome [5] | outcome [6] | outcome [7] | outcome [8] | outcome [9] | outcome [10] | outcome [11] | outcome [12] | outcome [13] | outcome [14] | outcome [15]

Nc1cc(S(=O)(=O)O)ccc1S(=O)(=O)O
inactive: outcome [1] | outcome [2] | Potency [16] | outcome [3] | outcome [4] | outcome [5] | outcome [6] | outcome [8] | outcome [9] | outcome [10] | outcome [11] | outcome [12] | outcome [13] | outcome [14] | outcome [15]

CN[C@@H]1[C@@H](O)[C@@H](O[C@@H]2[C@H](O)[C@H](O[C@H]3OC(CN)=CC[C@H]3N)[C@@H](N)C[C@H]2N)OCC1(C)O (stereo partly specified)
inactive: outcome [1] | Potency [16] | outcome [3] | outcome [4] | outcome [5] | outcome [6] | outcome [8] | outcome [9] | outcome [10] | outcome [11] | outcome [12] | outcome [13] | outcome [14] | Potency [18] | outcome [15]

COc1ccc(N=Nc2cc(C)c(N=Nc3ccc(S(=O)(=O)O)cc3)cc2OC)cc1
inactive: outcome [1] | Potency [16] | outcome [17] | outcome [3] | outcome [4] | outcome [5] | outcome [6] | outcome [7] | outcome [8] | outcome [9] | outcome [10] | outcome [11] | outcome [12] | outcome [13] | outcome [14] | Potency [18] | outcome [15]

Nc1ccc(/C=C/c2ccc(N)cc2S(=O)(=O)O)c(S(=O)(=O)O)c1
inactive: outcome [2] | outcome [17] | Potency [19] | outcome [3] | outcome [4] | outcome [5] | outcome [6] | outcome [7] | outcome [8] | outcome [9] | outcome [10] | outcome [11] | outcome [12] | outcome [13] | outcome [14]
